This note sets out measurements from PubChem BioAssay (NCATS).

Records with an inconclusive call do not appear. A number with no mark means an inactive call. Activity calls are given as the source filed them. Calls follow the shape of the dose curve; as a rule, active = well fitted cell-killing curve with a large enough effect; inconclusive = small, poorly fitted or top-dose-only effect, or effect the other way; inactive = no such curve, though single readings can be large or run the other way.
Potency is read from the fitted curve at half-maximal effect.

The test can be described thus: qHTS of pediatric cancer cell lines to identify multiple opportunities for drug repurposing: Confirmatory screen for SJ-GBM2 cells (AID 1347116). Also: nearly all actives have a fitted effect of over 60% in size.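 As to activity change, negative = cytotoxic: plate controls were DMSO for no effect and bortezomib for full effect.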 Conditions: SJ-GBM2 glioblastoma cells, viability; series mostly up to 45.9 µM; activity change, negative = cytotoxic: at the top concentration. In short, it runs like this:
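Viability measured as metabolically active cells via CellTiter-Glo luminescence following 48 hours of compound exposure, 11-point dilutions in confirmatory testing. 500-1,000 cells/well plated 5 hours before dosing; controls were DMSO and 2.3 µM bortezomib.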
On to `CCC[C@H](N[C@@H](C)C(=O)N1[C@@H]2CCCC[C@H]2C[C@H]1C(=O)O)C(=O)OCC`, for which the “activity change, negative = cytotoxic” value was 8.79%.

For the molecule `CCC(=O)OCC(=O)[C@@]1(OC(=O)CC)[C@@H](C)C[C@@H]2[C@H]3CCC4=CC(=O)C=C[C@]4(C)[C@@]3(F)[C@@H](O)C[C@@]21C`, the “activity change, negative = cytotoxic” value was -11.3%.

Consider `CC(C)n1c(C=C[C@H](O)C[C@H](O)CC(=O)O)c(-c2ccc(F)cc2)c2ccccc21`, for which the Potency is 13.1 µM (active).

Turning to `CCN(CCO)CCCOc1ccc2c(Nc3cc(CC(=O)Nc4cccc(F)c4)[nH]n3)ncnc2c1`, the “activity change, negative = cytotoxic” value was -10.1%.

As for `Cc1ccc2c(c1)C(=O)[C@]1(O)CCN(c3ccccc3)C1=N2`, the “activity change, negative = cytotoxic” value was -13.8%.

For the molecule `COc1cc([C@@H]2c3cc4c(cc3[C@@H](O[C@@H]3O[C@@H]5CO[C@@H](C)O[C@@H]5[C@H](O)[C@@H]3O)[C@H]3COC(=O)[C@H]23)OCO4)cc(OC)c1O`, the Potency was 9.27 µM (active).

As for `COc1cc2ncnc(Nc3cc(Br)c(O)c(Br)c3)c2cc1OC`, the “activity change, negative = cytotoxic” value was 33%.

For the molecule `O=C1Nc2ccc(I)cc2C1=Cc1cc(Br)c(O)c(Br)c1`, the molecule was classed as inactive.
